Here are results for seven molecules from PubChem BioAssay (Tox21).

“And” between values parts separate entries of the source, which are not always exact repeats. Identical values can stand only once. Results filed as inconclusive are left out. The source holds several records for some structures; these can differ, active in one and inactive in another. The source made the active and inactive calls. Unless noted, calls follow the shape of the full dose curve.

Experiment [1] in a line: Nuclear factor erythroid 2-related factor 2/antioxidant responsive element (Nrf2/ARE) small molecule agonists: qHTS cell viability counter screen in human keratinocytes (AID 1919968; active = well fitted curve in the direction sought with a large enough effect in the repeat runs; an effect the other way counts as inactive or inconclusive; also: nearly all actives have a fitted effect of over 55% in size; also: potency is read from the fitted curve at half-maximal effect). An outline of the steps: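 In human HaCaT keratinocytes stably expressing an ARE-driven luciferase, compound exposure lasted 23 h at 37 C under 5% CO2. Viable cells are quantified with a protease-based fluorogenic reagent (CellTiter-Fluor) read 1 h after addition.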

Experiment [2] is described as follows: Nuclear factor erythroid 2-related factor 2/antioxidant responsive element (Nrf2/ARE) small molecule agonists: luciferase reporter gene qHTS assay in human keratinocytes (AID 1919969). Also: nearly all actives have a fitted effect of over 35% in size. Also: potency is read from the fitted curve at half-maximal effect.
Experiment [3] deals with KiSS-1 receptor (Homo sapiens) (UniProt Q969F8). Kind of experiment: Human kisspeptin (KISS1R) small molecule agonists, calcium flux assay in KISS1R-HEK293 cells (AID 1920064; active = well fitted curve in the direction sought with a large enough effect in the repeat runs; an effect the other way counts as inactive or inconclusive). In a few lines: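 Concentration-response testing used 15 concentrations in triplicate on human KISS1R-expressing HEK293 cells. Calcium-dependent fluorescence (Ex/Em 480/540) was followed kinetically for 3 min after compound transfer.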
Chain of KiSS-1 receptor (Homo sapiens) (Q969F8 whole entry, looked up): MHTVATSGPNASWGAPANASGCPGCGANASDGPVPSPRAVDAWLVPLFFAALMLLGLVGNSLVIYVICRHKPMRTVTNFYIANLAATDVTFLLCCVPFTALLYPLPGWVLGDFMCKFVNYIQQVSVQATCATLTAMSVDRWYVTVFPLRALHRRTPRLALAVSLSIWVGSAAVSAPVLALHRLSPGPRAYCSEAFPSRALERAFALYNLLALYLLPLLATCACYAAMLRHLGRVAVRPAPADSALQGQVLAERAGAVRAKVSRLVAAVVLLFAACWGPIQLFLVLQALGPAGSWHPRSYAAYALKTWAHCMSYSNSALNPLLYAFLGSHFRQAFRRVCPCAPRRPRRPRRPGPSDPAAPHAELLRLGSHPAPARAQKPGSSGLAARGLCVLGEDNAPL

Experiment [4] is described as follows: p53 small molecule agonists, cell-based qHTS assay with human liver microsomes (AID 1963577). In a few lines: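 In this qHTS, p53 response-element beta-lactamase cells receive test compound together with a microsome/NADPH activating system (0.5 mg/mL final each) and are incubated 16 h at 37 C before LiveBLAzer fluorescence detection.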
Experiment [5] in a line: p53 small molecule agonists, cell-based qHTS assay with rat liver microsomes (AID 1963578). An outline of the steps: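 Agonist mode in p53RE-bla reporter cells, with compounds co-incubated 16 h at 37 C alongside 0.5 mg/mL rat liver microsomes and 0.5 mg/mL NADPH (final), followed by a 2 h LiveBLAzer detection step.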
Experiment [6] can be described thus: p53 small molecule agonists, cell-based qHTS assay with human liver microsomes: qHTS cell viability counter screen (AID 1963579). Also: nearly all actives have a fitted effect of over 45% in size. In a few lines:
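Metabolically activated exposure: compounds, human liver microsomes and NADPH (0.5 mg/mL final apiece) were added to p53RE-bla cells seeded 5 h earlier, left 16 h at 37 C, and then assessed for viability by CellTiter-Glo luminescence.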

A short description of experiment [7]: p53 small molecule agonists, cell-based qHTS assay with rat liver microsomes: qHTS cell viability counter screen (AID 1963580). Also: nearly all actives have a fitted effect of over 45% in size. An outline of the steps:
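Counter screen for cytotoxicity under metabolic activation: rat liver microsomes and NADPH, 0.5 mg/mL final each, added with compounds to p53RE-bla HCT-116 cells; 16 h at 37 C, then ATP luminescence read.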

Experiment [8] in a line: p53 small molecule agonists, cell-based qHTS assay: qHTS cell viability counter screen (AID 1963581). Also: nearly all actives have a fitted effect of over 45% in size. In a few lines: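 Luminescence from CellTiter-Glo, reflecting ATP content, serves as the cytotoxicity measure; it is taken after the 2 h reporter substrate step in HCT-116 p53RE-bla cells dosed for 16 h at 37 C.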
A short description of experiment [9]: p53 small molecule agonists, cell-based qHTS assay (AID 1963582; active = well fitted activation curve with a large enough effect in the signal ratio in the repeat runs, not every such curve was filed as active; the % refers to the signal ratio). An outline of the steps: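 After plating, p53RE-bla cells sat 5 h in the incubator; compounds or DMSO vehicle were pinned in; a 16 h incubation at 37 C followed; FRET substrate was added and, 2 h later at RT, fluorescence was measured.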
For experiment [10], the target named is 5-hydroxytryptamine receptor 2A (Homo sapiens) (UniProt P28223). Nature of the experiment: 5-hydroxytryptamine receptor 2A (HTR2A) small molecule antagonists, cell-based qHTS assay (AID 1963586). Also: nearly all actives have a fitted effect of over 45% in size. An outline of the steps:
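CHO cells stably expressing human HTR2A were plated for 18 h at 37 C, then loaded with calcium dye for 1 h. Compounds were preincubated 5 min at room temperature before DOI (4 nM solution) was added. Kinetic fluorescence was read for 3 min.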

Experiment [11] has the same target. Nature of the experiment: 5-hydroxytryptamine receptor 2A (HTR2A) small molecule agonists, cell-based qHTS assay (AID 1963587). Also: nearly all actives have a fitted effect of over 30% in size. An outline of the steps:
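HTR2A-CHO cells, plated 18 h at 37 C/5% CO2, dye-loaded 1 h at 37 C; compounds in DMSO added by pin tool (agonist mode). Intracellular calcium flux read as kinetic fluorescence on FDSS over 2 min at 1 s intervals.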

Experiment [12] addresses Muscarinic acetylcholine receptor M1 (Homo sapiens) (UniProt P11229). Nature of the experiment: Cholinergic receptor muscarinic 1 (CHRM1) small molecule agonists, cell-based qHTS assay (AID 1963589). Also: nearly all actives have a fitted effect of over 35% in size. In a few lines: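 Fluorescent calcium dye reports M1 activation in stably transfected CHO cells. Compounds, 15 concentrations, added after 1 h dye loading at 37 C; kinetic reading at 1 sec intervals.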

Experiment [13] can be described thus: cAMP Responsive Elements (CRE) small molecule agonists, cell-based qHTS assay (AID 1963590). An outline of the steps:
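Compound exposure lasted 3 h at 37 C/5% CO2 in CRE-bla HEK 293T cells grown in assay medium with 10% dialyzed FBS and 25 mM HEPES. Reporter signal came from LiveBLAzer B/G FRET substrate, 2 h, room temperature.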

The nature of experiment [14]: cAMP Responsive Elements (CRE) small molecule antagonists, cell-based qHTS assay (AID 1963591; active = well fitted inhibition curve with a large enough effect in the signal ratio in the repeat runs, not every such curve was filed as active; the % refers to the signal ratio). An outline of the steps: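 Stimulation used NKH477 at a final 0.25 uM for 3 h in compound-treated CRE-bla HEK293T cells, seeded 18 h beforehand. Reporter activity was measured with LiveBLAzer B/G FRET substrate after 2 h at room temperature.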
Experiment [15] deals with Beta-2 adrenergic receptor (Homo sapiens) (UniProt P07550). Kind of experiment: Adrenergic beta2 receptor (ADRB2) small molecule antagonists, cell-based qHTS assay (AID 1963592). Also: series mostly up to about 92 µM; nearly all actives have a fitted effect of over 50% in size. An outline of the steps:
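Assay format: CHO-ADRB2 cells, 18-20hr seeding at 37C/5% CO2, then compound plus 1nM isoproterenol agonist mix for 0.5hr RT. Homogeneous time-resolved fluorescence cAMP detection after 1hr, expressed as 665/615 nm ratio.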

For experiment [16], the target named is D(2) dopamine receptor (Homo sapiens) (UniProt P14416). Kind of experiment: Dopamine D2 receptor (DRD2) small molecule agonists, cell-based qHTS assay (AID 1963594). Also: nearly all actives have a fitted effect of over 35% in size. An outline of the steps:
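HEK293 cells stably expressing DRD2 were cultured 24 h at 37 C, then given Ro20-1724 (0.1 mM final) and compounds for 10 min at room temperature. NKH477 (200nM) was then added for 30 min. cAMP was read by HTRF.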

Experiment [17] has the same target. Kind of experiment: Dopamine D2 receptor (DRD2) small molecule antagonists, cell-based qHTS assay (AID 1963595; active = well fitted inhibition curve with a large enough effect in the signal ratio in the repeat runs, with a control signal flat; the % refers to the signal ratio). In a few lines: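 HEK293 cells stably expressing DRD2, preincubated with 0.1 mM Ro20-1724 and compounds 10 min, were stimulated with 200 nM NKH477 plus 12 nM quinpirole for 30 min at room temperature; cAMP measured by HTRF (665/620 nm).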
Experiment [18] has as its target Gonadotropin-releasing hormone receptor (Homo sapiens) (UniProt P30968). Nature of the experiment: Human gonadotropin-releasing hormone receptor (GnRHR) small molecule agonists, calcium flux assay in GnRHR-HEK293 cells (AID 1920063). Also: nearly all actives have a fitted effect of over 35% in size. An outline of the steps: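 Intracellular calcium rise is the read-out: engineered human GnRHR HEK293 cells, dye-loaded, are exposed to DMSO-dissolved compounds and fluorescence at Ex/Em 480/540 is tracked for 3 min.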

The target in experiment [19] is Beta-2 adrenergic receptor (Homo sapiens) (UniProt P07550). Nature of the experiment: Adrenergic beta2 receptor (ADRB2) small molecule agonists, cell-based qHTS assay (AID 1963593).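 Also: CHO cells stably overexpressing human ADRB2.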 In a few lines: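 CHO cells stably over-expressing ADRB2 were plated overnight at 37C, then dosed with compounds plus a stimulation mix containing 100uM IBMX and 25uM Ro-20-1724 for 0.5hr at room temperature. cAMP was measured by HTRF competition, 1hr.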
Chain of Beta-2 adrenergic receptor (Homo sapiens) (P07550 whole entry, looked up): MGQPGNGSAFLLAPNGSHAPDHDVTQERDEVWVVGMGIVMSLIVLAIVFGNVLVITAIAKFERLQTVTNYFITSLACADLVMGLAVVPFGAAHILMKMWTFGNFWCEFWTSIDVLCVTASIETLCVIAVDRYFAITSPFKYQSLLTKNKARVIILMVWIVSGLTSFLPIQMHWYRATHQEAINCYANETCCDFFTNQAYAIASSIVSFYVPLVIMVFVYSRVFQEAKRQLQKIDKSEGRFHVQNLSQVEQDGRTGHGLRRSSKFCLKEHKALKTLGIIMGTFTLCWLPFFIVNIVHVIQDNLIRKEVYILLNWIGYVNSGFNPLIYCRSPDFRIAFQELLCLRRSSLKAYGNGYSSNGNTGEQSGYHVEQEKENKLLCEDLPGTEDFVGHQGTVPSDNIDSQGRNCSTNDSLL

Experiment [20] addresses Muscarinic acetylcholine receptor M1 (Homo sapiens) (UniProt P11229). Kind of experiment: Cholinergic receptor muscarinic 1 (CHRM1) small molecule antagonists, cell-based qHTS assay (AID 1963588). Also: nearly all actives have a fitted effect of over 40% in size. In a few lines:
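Compounds were tested at 15 concentrations in three independent runs. Dye-loaded CHRM1-CHO cells were exposed 5 min at room temperature before stimulation by acetylcholine added at 50nM. Intracellular calcium was read kinetically on FDSS for 3 min.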

Chain of D(2) dopamine receptor (Homo sapiens) (P14416 whole entry, looked up): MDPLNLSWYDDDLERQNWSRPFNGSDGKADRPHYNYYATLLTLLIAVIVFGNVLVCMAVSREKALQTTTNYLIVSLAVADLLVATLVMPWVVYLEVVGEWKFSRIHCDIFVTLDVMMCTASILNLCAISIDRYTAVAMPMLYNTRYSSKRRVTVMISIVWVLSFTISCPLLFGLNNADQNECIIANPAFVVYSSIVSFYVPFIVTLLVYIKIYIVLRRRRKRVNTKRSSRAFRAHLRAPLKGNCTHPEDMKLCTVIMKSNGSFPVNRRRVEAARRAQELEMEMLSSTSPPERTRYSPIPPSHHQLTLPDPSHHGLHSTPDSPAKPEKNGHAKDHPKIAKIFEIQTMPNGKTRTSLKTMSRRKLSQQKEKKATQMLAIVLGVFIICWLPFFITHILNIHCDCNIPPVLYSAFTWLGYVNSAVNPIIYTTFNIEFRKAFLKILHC
Chain of 5-hydroxytryptamine receptor 2A (Homo sapiens) (P28223 whole entry, looked up): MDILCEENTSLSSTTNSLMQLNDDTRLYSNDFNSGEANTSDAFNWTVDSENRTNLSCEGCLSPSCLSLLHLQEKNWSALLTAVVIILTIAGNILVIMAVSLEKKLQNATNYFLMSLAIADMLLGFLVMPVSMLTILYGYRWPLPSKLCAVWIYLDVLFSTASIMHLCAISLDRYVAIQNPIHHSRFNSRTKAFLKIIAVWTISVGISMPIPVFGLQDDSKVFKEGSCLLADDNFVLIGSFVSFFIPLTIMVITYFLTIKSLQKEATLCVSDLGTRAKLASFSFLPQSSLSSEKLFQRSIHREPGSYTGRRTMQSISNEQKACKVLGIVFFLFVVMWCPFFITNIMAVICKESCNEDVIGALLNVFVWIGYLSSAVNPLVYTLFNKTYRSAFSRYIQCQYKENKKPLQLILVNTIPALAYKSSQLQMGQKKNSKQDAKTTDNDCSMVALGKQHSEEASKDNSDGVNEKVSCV
Chain of Gonadotropin-releasing hormone receptor (Homo sapiens) (P30968 whole entry, looked up): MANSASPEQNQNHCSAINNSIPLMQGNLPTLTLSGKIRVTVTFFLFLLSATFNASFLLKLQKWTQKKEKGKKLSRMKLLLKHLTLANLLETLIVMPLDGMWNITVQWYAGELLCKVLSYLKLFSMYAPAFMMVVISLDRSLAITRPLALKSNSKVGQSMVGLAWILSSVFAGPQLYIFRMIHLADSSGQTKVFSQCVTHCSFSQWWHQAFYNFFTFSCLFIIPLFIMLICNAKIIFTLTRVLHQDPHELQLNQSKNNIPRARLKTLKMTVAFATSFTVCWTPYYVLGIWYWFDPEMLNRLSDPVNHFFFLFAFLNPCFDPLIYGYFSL
Chain of Muscarinic acetylcholine receptor M1 (Homo sapiens) (P11229 whole entry, looked up): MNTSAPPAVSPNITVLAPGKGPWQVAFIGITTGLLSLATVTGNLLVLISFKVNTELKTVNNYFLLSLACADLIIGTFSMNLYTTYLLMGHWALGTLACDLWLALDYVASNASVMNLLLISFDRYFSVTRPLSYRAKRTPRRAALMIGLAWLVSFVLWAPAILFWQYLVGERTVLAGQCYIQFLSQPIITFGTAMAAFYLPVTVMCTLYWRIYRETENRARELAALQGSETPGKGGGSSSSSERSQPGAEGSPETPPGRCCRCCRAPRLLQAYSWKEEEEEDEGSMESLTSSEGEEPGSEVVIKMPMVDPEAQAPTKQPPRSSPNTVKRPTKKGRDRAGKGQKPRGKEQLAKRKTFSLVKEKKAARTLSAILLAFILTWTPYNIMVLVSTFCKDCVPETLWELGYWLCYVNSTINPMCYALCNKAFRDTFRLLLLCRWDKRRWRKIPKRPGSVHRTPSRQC

Turning to `C=C(C)C(=O)Nc1ccc(Cl)c(Cl)c1`, the Potency result in experiment [1], in [3], in experiment [4], in [5], in experiment [6] and in [7] was “inactive” each time. Further, the Potency entry in [8], in experiment [9], in experiment [10], in [11], in experiment [12] and in experiment [13] was “inactive” each time. The Potency result in experiment [14], in experiment [15], in experiment [16] and in experiment [17] was “inactive” each time. Further, the Potency in experiment [2] was 55 µM (active) and 43.1 µM (active).
With `Cc1c(OCC(F)(F)F)ccnc1CS(=O)c1nc2ccccc2[nH]1` (stereo not drawn), the Potency result in experiment [1], in [18], in experiment [4], in experiment [5], in experiment [6] and in experiment [8] was “inactive” throughout. The Potency entry in [9], in experiment [13], in experiment [14], in [15], in experiment [19] and in experiment [16] was “inactive” each time. Further, the Potency entry in experiment [17] was “inactive”. The Potency in experiment [2] was 24.3 µM (active) and 33.5 µM (active).
Regarding `Nc1ccc(Cl)cc1Cl`, the Potency entry in experiment [1], in experiment [2], in experiment [3], in experiment [4], in experiment [5] and in experiment [6] was “inactive” each time. The Potency entry in experiment [7], in [8], in experiment [9], in [10], in experiment [11] and in experiment [20] was “inactive” throughout. Also, the Potency entry in experiment [12], in experiment [13], in experiment [14], in [15], in [19] and in experiment [16] was “inactive” each time. Also, in [17], the Potency entry was “inactive”.
Turning to `CCNc1ccccc1`, the Potency result in [1], in experiment [2], in experiment [3], in experiment [4], in experiment [5] and in [6] was “inactive” throughout. Besides, the Potency entry in [7], in experiment [8], in experiment [9], in [11], in [20] and in experiment [12] was “inactive” in each case. Besides, the Potency entry in experiment [13], in [14], in experiment [15], in [16] and in experiment [17] was “inactive” throughout.
Take `COC(=O)c1cccnc1`: the Potency entry in experiment [1], in [2], in [18], in [4], in experiment [5] and in experiment [7] was “inactive” each time. Also, the Potency entry in experiment [8], in experiment [9], in experiment [10], in [11], in [20] and in [12] was “inactive” throughout. Also, the Potency entry in experiment [13], in experiment [14], in experiment [15], in experiment [19], in experiment [16] and in [17] was “inactive” each time.
Turning to `c1ccc2c(c1)ccc1ccccc12`, the Potency result in [1], in experiment [2], in [3], in experiment [4], in experiment [5] and in experiment [6] was “inactive” in each case. For the same molecule, the Potency result in experiment [7], in experiment [8], in [9], in experiment [10], in experiment [11] and in [20] was “inactive” throughout. For the same molecule, the Potency result in [12], in [13], in experiment [14], in experiment [15], in experiment [16] and in experiment [17] was “inactive” in each case.
Turning to `CCCCCCc1ccc(O)cc1O`, in [1], the Potency was 48.7 µM (active) and inactive. Moreover, the Potency result in experiment [2], in experiment [18], in [4], in experiment [7], in [8] and in [9] was “inactive” in each case. In addition, the Potency result in experiment [20], in experiment [12], in [13], in experiment [14], in [15] and in experiment [19] was “inactive” each time. Further, the Potency result in experiment [16] and in experiment [17] was “inactive” throughout.
